Experimental data published in PubChem BioAssay (Tox21).
“And” between values parts separate entries of the source, which are not always exact repeats. Equal values may be shown once. Results filed as inconclusive are left out. Values without a mark were called inactive. The source made the active and inactive calls. Calls come from the whole dose curve; as a rule, active = well fitted cell-killing curve with a large enough effect in the repeat runs; inconclusive = weak or mixed curves, or effect the other way; inactive = no such curve, though single readings can be large or run the other way.

Assay: qHTS assay for identifying genotoxic compounds that show differential cytotoxicity against isogenic chicken DT40 cell lines with known DNA damage response pathways - wild type cell line (AID 743012); note: nearly all actives have a fitted effect of over 60% in size
Settings: DT40 wild type chicken cells viability, CellTiter-Glo, 40 h; series mostly up to 68.4 µM; activity change, negative = cytotoxicity: at the top concentration
Text: U.S. Tox21 Program National Center for Advancing Translational Sciences [NCATS] NIH Chemical Genomics Center [NCGC] U.S. Environmental Protection Agency [EPA] National Institutes of Environmental Health Sciences [NIEHS] National Toxicology Program [NTP] U.S. Food and Drug Administration [FDA] Tox21 Assay Overview: DNA repair pathways play a critical role in cellular homeostasis by repairing DNA damage induced by endogenous processes and xenobiotics. Isogenic chicken DT40 cell lines deficient in different DNA repair pathways can be used to identify genotoxic compounds and aid in characterizing the nature of the DNA damage induced. Two DNA repair-deficient cell lines with disrupted genes, Rad54/Ku70 or Rev3, were used to screen the Tox21 10K compound library. Possible genotoxicity was based on the presence of a significant increase in cytotoxicity in one or more of the DNA repair-deficient cell lines compared to that observed in the parental DNA repair-proficient cell line. CellTiter Glo viability assay (Promega, Madison, WI) was used to measure cell viability in these cells after compound treatment. This assay includes the data from the wild type cell line.
Tox21 Assay Protocol Summary: 300 DT40 wild type cells in 5 uL/well were dispensed into white, solid-bottom 1536-well plates using a Multidrop Combi (ThermoFisher Scientific, Waltham, MA) dispenser. After the assay plates were incubated at 37 C/5% CO2 for approximately 0.5 hour, 23 nL of compounds dissolved in DMSO, positive controls or DMSO only was transferred into the assay plate by a pintool work station (Kalypsys, San Diego, CA). The assay plates were incubated at 37 C/5% CO2 for 40 hours. After 5 uL per well of CellTiter-Glo reagent was added into each well of the assay plates, the plates were incubated for 30 min at room temperature and the luminescence intensity of the plates was measured using a ViewLux (PerkinElmer, Shelton, CT) plate reader.
% is set by controls: 0 for no effect and ±100 for the full control effect; potency is the fitted concentration of half-maximal effect.

Structure (SMILES)	activity change, negative = cytotoxicity	Potency
CC(C)(O)C(=O)c1ccccc1	34.1%	–
CC(=O)CC(C)(C)C1CCCCC1	-2.71%	–
CN(C(=O)c1c(O)c2ccccc2n(C)c1=O)c1ccccc1	0.368%	–
CCOC(=O)CC(C)=O	-0.0915% [at 95 µM]	–
Oc1ccc(C2CNCCc3c2cc(O)c(O)c3Cl)cc1 (stereo not given)	-9.25%	–
O=C1CCCC(=O)C1	8.32%	–
O=[N+]([O-])c1ccc(F)cc1F	6.8% [at 95 µM]	–
CC(C)(O)C#CC(C)(C)O	9.99% [at 95 µM]	–
C=CCS(=O)(=O)O	20.6%	–
CCOC(=O)C(=O)OCC	-7.37%	–
FC(F)OC(Cl)C(F)(F)F (stereo not given)	–	inactive
CO/N=C(/C(=O)N[C@@H]1C(=O)N2C(C(=O)OCOC(=O)C(C)(C)C)=C(C)CS[C@H]12)c1csc(N)n1	-2.11%	–
COc1ccccc1OCC(O)CN1CCN(CC(=O)Nc2c(C)cccc2C)CC1 (stereo not given)	-20%	–
CCc1ccc(O)c(OC)c1	15.1%	–
O=C1CCCN1C1CCCCC1	-9.09%	–
C=COCC1CCC(CO)CC1 (stereo not given)	0.0081%	–
CC(C)NCC(O)c1ccc(NS(C)(=O)=O)cc1 (stereo not given)	–	inactive
CCOC(=O)c1cccc(N)c1	-0.477%	–
Cc1[nH]c(=O)c(C#N)cc1-c1ccc2nccn2c1	8.33%	–
COc1ccc(CCN(C)CCCC(C#N)(c2cc(OC)c(OC)c(OC)c2)C(C)C)cc1OC (stereo not given)	–	16.8 µM (active)

Structure (SMILES)	activity change, negative = cytotoxicity	Potency
NC(=O)c1ccc(N)cc1	23%	–
c1cnc(N2CCN(Cc3ccc4c(c3)OCO4)CC2)nc1	-15.6%	–
N[C@H](C(=O)O)c1ccc(O)cc1	7.37%	–
CC1(C)CO[C@@H](CC(=O)O)CN1	2.16%	–
CCOC(C)(C)C	2% [at 95 µM]	–
CN(C)CCCN1c2ccccc2CCc2ccc(Cl)cc21	–	7.5 µM (active) and 6.11 µM (active)
O=C[C@H](O)[C@@H](O)[C@H](O)[C@H](O)CO	–	inactive
CN1CCN(c2cc3c(cc2F)c(=O)c(C(=O)O)cn3-c2ccc(F)cc2)CC1	–	23.7 µM (active)
CN(C)CCCNCCCN(C)C	10.4%	–
CCn1ccnc1CC1COc2ccccc2O1 (stereo not given)	-2.7%	–
CCN1CCC[C@H]1CNC(=O)c1c(O)c(Cl)cc(Cl)c1OC	-5.55%	–
O=c1cc(CO)occ1O	–	inactive
O=C1CCCCCCCCCCCN1	1.41%	–
NCCCNCCSP(=O)(O)O	17.1%	–
CN1CCCC1	4.65%	–
CCCCC(CC)COC(=O)c1ccccc1O (stereo not given)	12.7%	–
OC[C@]1(O)OC[C@@H](O)[C@H](O)[C@@H]1O	–	inactive
COc1c(N2C[C@@H]3CCCN[C@@H]3C2)c(F)cc2c(=O)c(C(=O)O)cn(C3CC3)c12	8.19%	–
NCCc1cnc[nH]1	6.73%	–
COc1cc(C(=O)N2CCCCCCC2)cc(OC)c1OC	–	21.1 µM (active)
